Experimental findings from PubChem BioAssay (NCI) are described below.

This is part of a sample that, as a whole, favours compounds with a hit. Of some 83,000 tested, about 20% had one in any assay.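 For each line, cells grew in 96-well plates with the test compound present at a single concentration for 48 hours.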 A number with no mark means an inactive call. Activity calls are given as the source filed them. The calls were made as follows: active = growth percent below 10; inactive = the rest.

One experiment deals with A549/ATCC NSCLC. The experiment in a line: NCI-60 one-dose screen, 48 h (100 = growth as untreated, 0 = no growth, -100 = all killed). The conditions noted are these: 10 µM unless noted.
As for `Nc1nc2c3ccncc3cc(-c3cccc(Cl)c3)c2c2cnccc12`, the growth was 28.3%.

As to `O=C1c2cc3c(cc2-c2c1c1ccc(F)cc1c(=O)n2CCCN1CCOCC1)OCO3`, the growth is 33.8%.

Regarding `c1ccc(CN2C(c3ccccc3)=Nc3ccccc3C2c2c[nH]c3ccccc23)cc1` (stereo unspecified), the growth is 65.5%.

`O=C1C(Cl)=C(Nc2ccc(S(=O)(=O)c3ccc(NC4=C(Cl)C(=O)c5ccccc5C4=O)cc3)cc2)C(=O)c2ccccc21`: the growth was 74%.

Regarding `CCc1cccc(CC)c1NC(=O)c1sc2nc3c(cc2c1N)CCCC3`, the growth was 69.7%.

Consider `COc1cc2[nH]c(C(=O)c3cc(OC)c(OC)c(OC)c3)c(N)c2cc1C#CCO`, for which the growth is 33%.

With `Cn1cc(-c2csc(-c3cn(C(=O)OC(C)(C)C)c4ccc(Br)cc34)n2)c2cccnc21`, the growth was 78.5%.

In the case of `Fc1cccc(-c2[nH]nc3nc(Nc4cccnc4)sc23)c1`, the growth was 37.8%.

`O=Cc1nc2ccccc2[nH]1`: the growth was 84.5%.

Consider `N#C/C(=C\c1ccc(-c2ccc(Br)cc2)o1)c1nc(-c2ccco2)cs1`, for which the growth was 98.3%.

On to `C[C@H]1OC(=O)/C=C/[C@@H](O)[C@@H](O)CCCCCCCC[C@@H]1O`, for which the growth is 73.6%.

On to `C=C1C(=O)O[C@H]2[C@H]1CC/C(COC(=O)NCc1cc3ccccc3[nH]1)=C\CC[C@@]1(C)O[C@@H]21`, for which the growth was 77.4%.

As for `Cc1ccc(-c2nn(Cc3cn(-c4cc(C)nc5ccccc45)nn3)c3ncnc(N)c23)cc1`, the growth was 44.1%.

For `COc1ccc(-c2nc3ncccn3c2-c2nc3ccc(Br)cc3[nH]2)cc1`, the growth is 84.9%.

For the compound `CCCCC[C@H]1C/C=C2/C(=O)C(Cl)=C[C@@H]2C/C=C\CCCC(=O)O[C@@H](CCCCC)C/C=C2/C(=O)C(Cl)=C[C@@H]2C/C=C\CCCC(=O)O1`, the growth was -51.4% (active).

Turning to `O=C1CNCCN1`, the growth was 93.4%.

In the case of `COc1ccc2c3c(c4ccccc4cc13)C(=O)N(CCN(C)CCN)C2=O`, the growth was -78.3% (active).

For the compound `CCN(CC)CCCCCNc1cc(OC(=O)c2ccccc2)cc2cccnc12`, the growth is 122%.

For `CC(=O)OC(C)COc1ccc(-c2ccccc2)cc1` (stereo unspecified), the growth is 54.9%.

Turning to `COc1ccc(CCN2C(=O)C(C)(C)SC2=S)cc1OC`, the growth was 101%.

As to `c1ccc2[nH]c(-c3cc(-c4ccc5c(c4)OCO5)n[nH]3)nc2c1`, the growth was 58.8%.

For `Cn1cc(-c2csc(-c3cn(CCCN4CCCCC4)c4ccccc34)n2)c2cccnc21`, the growth was -14.4% (active).

In the case of `COC(=O)[C@]12CC[C@@H](C)[C@H](C)[C@@H]1C1=CC[C@@H]3[C@@]4(C)C[C@@H](O)[C@H](O)[C@@](C)(CO)C4=CC[C@@]3(C)[C@]1(C)CC2`, the growth is -14.1% (active).

Regarding `CC1(n2nnnc2N2CCCN(c3ncccc3N)CC2)CCC1`, the growth is 107%.

Turning to `C=C1CC[C@@H](C(=O)OC)Cc2nc(C)ccc21`, the growth is 98.5%.

On to `Clc1cc(Cl)cc(Nc2ccc3c(OCCCN4CCOCC4)cccc3n2)c1`, for which the growth is 25.6%.

With `Cc1ccc(-c2ccc(/C=C(\C#N)c3nc(-c4ccco4)cs3)o2)cc1`, the growth was 103%.

Consider `CCSc1ncnc2c1ncn2C1OC(CO)C(O)C1O` (stereo unspecified), for which the growth is 14.6%.

For `CCN(CC)C(=O)CCCCCn1c2ccccc2c2c3c(c4c5ccccc5[nH]c4c21)C(=O)N(O)C3=O`, the growth is 87.2%.

With `N#C/C(=C\c1ccc(-c2ccccc2)o1)c1nc(-c2ccco2)cs1`, the growth was 101%.

`C/C(=N\Nc1cc(C)c2cc(C)ccc2n1)c1ccccn1`: the growth was 1.9% (active).

For the compound `O=C1c2ccccc2NC(c2cn(-c3ccccc3)nc2-c2cccs2)N1Cc1ccccc1` (stereo unspecified), the growth was 82.8%.

For `C[C@]12CC[C@@H]3c4ccc(O)cc4CC[C@H]3[C@@H]1C[C@H](O)[C@@H]2O`, the growth was 97.9%.

As for `CC(=O)n1c(/C(C#N)=C/c2ccc(N(C)C)cc2)cc2ccccc21`, the growth is 48.8%.

On to `Fc1ccc2[nH]cc(-c3nc(-c4c[nH]c5ncccc45)cs3)c2c1`, for which the growth is 31.1%.

As for `S=c1[nH]nc2ccccn12`, the growth was 106%.

For `N#Cc1c(-c2ccc(O)cc2)c2c(N)nn(-c3ccccc3)c2[nH]c1=O`, the growth was 117%.

With `COc1ccc(OC)c(-c2c(C#N)c(-c3ccco3)nc3c2c(-c2ccccc2)nn3-c2ccccc2)c1`, the growth was 94.9%.

The next experiment concerns 786-0 renal. The description is as above. Conditions: 10 µM unless noted.
In the case of `Nc1nc2c3ccncc3cc(-c3cccc(Cl)c3)c2c2cnccc12`, the growth is 21.3%.

With `O=C1c2cc3c(cc2-c2c1c1ccc(F)cc1c(=O)n2CCCN1CCOCC1)OCO3`, the growth is 24.1%.

Take `c1ccc(CN2C(c3ccccc3)=Nc3ccccc3C2c2c[nH]c3ccccc23)cc1` (stereo unspecified): the growth is 46.7%.

With `O=C1C(Cl)=C(Nc2ccc(S(=O)(=O)c3ccc(NC4=C(Cl)C(=O)c5ccccc5C4=O)cc3)cc2)C(=O)c2ccccc21`, the growth is 26.4%.

Turning to `CCc1cccc(CC)c1NC(=O)c1sc2nc3c(cc2c1N)CCCC3`, the growth was 87.8%.

Turning to `COc1cc2[nH]c(C(=O)c3cc(OC)c(OC)c(OC)c3)c(N)c2cc1C#CCO`, the growth was 40.8%.

Consider `Cn1cc(-c2csc(-c3cn(C(=O)OC(C)(C)C)c4ccc(Br)cc34)n2)c2cccnc21`, for which the growth is 99.9%.

`Fc1cccc(-c2[nH]nc3nc(Nc4cccnc4)sc23)c1`: the growth is 53.6%.

As for `O=Cc1nc2ccccc2[nH]1`, the growth is 101%.

For `N#C/C(=C\c1ccc(-c2ccc(Br)cc2)o1)c1nc(-c2ccco2)cs1`, the growth is 98.8%.

For `C[C@H]1OC(=O)/C=C/[C@@H](O)[C@@H](O)CCCCCCCC[C@@H]1O`, the growth is 97.5%.

For `C=C1C(=O)O[C@H]2[C@H]1CC/C(COC(=O)NCc1cc3ccccc3[nH]1)=C\CC[C@@]1(C)O[C@@H]21`, the growth is -84.5% (active).

Turning to `Cc1ccc(-c2nn(Cc3cn(-c4cc(C)nc5ccccc45)nn3)c3ncnc(N)c23)cc1`, the growth is 48.6%.

`COc1ccc(-c2nc3ncccn3c2-c2nc3ccc(Br)cc3[nH]2)cc1`: the growth was 98.1%.

For `CCCCC[C@H]1C/C=C2/C(=O)C(Cl)=C[C@@H]2C/C=C\CCCC(=O)O[C@@H](CCCCC)C/C=C2/C(=O)C(Cl)=C[C@@H]2C/C=C\CCCC(=O)O1`, the growth is -66.9% (active).

`O=C1CNCCN1`: the growth is 100%.

`COc1ccc2c3c(c4ccccc4cc13)C(=O)N(CCN(C)CCN)C2=O`: the growth was -97.9% (active).

Take `CCN(CC)CCCCCNc1cc(OC(=O)c2ccccc2)cc2cccnc12`: the growth was 100%.

Regarding `CC(=O)OC(C)COc1ccc(-c2ccccc2)cc1` (stereo unspecified), the growth was 93.4%.

Turning to `COc1ccc(CCN2C(=O)C(C)(C)SC2=S)cc1OC`, the growth is 102%.

Take `c1ccc2[nH]c(-c3cc(-c4ccc5c(c4)OCO5)n[nH]3)nc2c1`: the growth was 55.7%.

On to `Cn1cc(-c2csc(-c3cn(CCCN4CCCCC4)c4ccccc34)n2)c2cccnc21`, for which the growth is -87.1% (active).

Consider `COC(=O)[C@]12CC[C@@H](C)[C@H](C)[C@@H]1C1=CC[C@@H]3[C@@]4(C)C[C@@H](O)[C@H](O)[C@@](C)(CO)C4=CC[C@@]3(C)[C@]1(C)CC2`, for which the growth is -74.1% (active).

With `CC1(n2nnnc2N2CCCN(c3ncccc3N)CC2)CCC1`, the growth was 104%.

On to `C=C1CC[C@@H](C(=O)OC)Cc2nc(C)ccc21`, for which the growth is 101%.

Take `Clc1cc(Cl)cc(Nc2ccc3c(OCCCN4CCOCC4)cccc3n2)c1`: the growth is 54%.

Consider `Cc1ccc(-c2ccc(/C=C(\C#N)c3nc(-c4ccco4)cs3)o2)cc1`, for which the growth is 106%.

As to `CCSc1ncnc2c1ncn2C1OC(CO)C(O)C1O` (stereo unspecified), the growth is 24.1%.

As for `CCN(CC)C(=O)CCCCCn1c2ccccc2c2c3c(c4c5ccccc5[nH]c4c21)C(=O)N(O)C3=O`, the growth was 78.1%.

`N#C/C(=C\c1ccc(-c2ccccc2)o1)c1nc(-c2ccco2)cs1`: the growth is 106%.

`C/C(=N\Nc1cc(C)c2cc(C)ccc2n1)c1ccccn1`: the growth was -73.3% (active).

With `O=C1c2ccccc2NC(c2cn(-c3ccccc3)nc2-c2cccs2)N1Cc1ccccc1` (stereo unspecified), the growth is 73.6%.

`C[C@]12CC[C@@H]3c4ccc(O)cc4CC[C@H]3[C@@H]1C[C@H](O)[C@@H]2O`: the growth is 106%.

For the compound `CC(=O)n1c(/C(C#N)=C/c2ccc(N(C)C)cc2)cc2ccccc21`, the growth is 41.3%.

As to `Fc1ccc2[nH]cc(-c3nc(-c4c[nH]c5ncccc45)cs3)c2c1`, the growth is 41.5%.

As for `S=c1[nH]nc2ccccn12`, the growth is 112%.

With `N#Cc1c(-c2ccc(O)cc2)c2c(N)nn(-c3ccccc3)c2[nH]c1=O`, the growth is 107%.

On to `COc1ccc(OC)c(-c2c(C#N)c(-c3ccco3)nc3c2c(-c2ccccc2)nn3-c2ccccc2)c1`, for which the growth was 100%.
